# Records with an inconclusive call do not appear. The source made the active and inactive calls. Unless noted, the call rests on the fitted dose curve; in most records, active means well fitted curve in the direction sought with a large enough effect; inconclusive means small, poorly fitted or top-dose-only effect, or another doubt; inactive means no such curve, though single readings can be large; an effect the other way counts as inactive or inconclusive.
# Experiments:
# [1] = molecular target: Catechol O-methyltransferase (Homo sapiens) (UniProt P21964); experiment: Confirmatory Screen for Target Class Profiling of Small Molecule Inhibitors of Methyltransferases (AID 1745852; calls by dose curve; on activity change, negative = inhibition: on the % scale 0 is the no-effect control and ±100 the full control effect); conditions: MTase-Glo luminescence, SAH detection, recombinant enzyme; measured here: COMT max response; stronger effect = lower value
# [2] = molecular target: Guanidinoacetate N-methyltransferase (Homo sapiens) (UniProt Q14353); experiment: as above; conditions: MTase-Glo luminescence, SAH detection, recombinant enzyme; activity change, negative = inhibition: at 85.7 µM (top of the series) unless noted
# [3] = molecular target: Nicotinamide N-methyltransferase (Homo sapiens) (UniProt P40261); experiment: as above; conditions: MTase-Glo luminescence, SAH detection, recombinant enzyme; measured here: NNMT max response; stronger effect = lower value
# [4] = molecular target: Phenylethanolamine N-methyltransferase (Homo sapiens) (UniProt P11086); experiment: as above; conditions: MTase-Glo luminescence, SAH detection, recombinant enzyme; measured here: PNMT max response; stronger effect = lower value
# [5] = NCATS anti-infectives library activity on HEK293 viability as a counter-qHTS vs the C. elegans viability qHTS (AID 1745854); conditions: HEK293 viability counter-screen; series mostly up to 41.8 µM;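 further: HEK293 cells exposed to compounds for 24 hr before the viability read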
# Method in brief: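 Cytotoxicity in human HEK293 cells is measured by ATP-dependent CellTiter-Glo luminescence following a 24 hr incubation with titrated library compounds at 37C. Top final concentration is 41.7 uM.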
# [6] = qHTS for differential inhibitors of proliferation of Plasmodium falciparum line Dd2 (AID 1882); conditions: Potency: Plasmodium falciparum Dd2 proliferation inhibition; series mostly up to 28.7 µM; further: nearly all actives have a fitted effect of over 65% in size;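 on activity change, negative = inhibition: compound exposure of 72 h on infected erythrocytes; plate controls were DMSO vehicle for no effect and 0.29 µM artemisinin for full effect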
# Method in brief: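 SYBR Green I DNA fluorescence read-out, ex 485/em 535 nm. Signals were normalized to 0.29 uM artemisinin and DMSO wells, then corrected using vehicle-only plates flanking each stack. Parasite growth ran 72 h in erythrocytes before lysis.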
# [7] = qHTS for differential inhibitors of proliferation of Plasmodium falciparum line W2 (AID 1883); conditions: Potency: Plasmodium falciparum W2 proliferation inhibition; series mostly up to 28.7 µM;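 further: parasites grown with compound for 72 h before lysis and staining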;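 on activity change, negative = inhibition: 0% = vehicle wells and -100% = control inhibitor wells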
# [8] = Validation screen for inhibitors of Lassa infection (AID 463096; calls by dose curve; on activity change, negative = inhibition: on the % scale 0 is the no-effect control and ±100 the full control effect); conditions: Lassa virus infection, cell-based; series mostly up to 46.1 µM
# [9] = molecular target: M-phase phosphoprotein 8 (Homo sapiens) (UniProt Q99549); experiment: qHTS Validation Assay for Inhibitors for MPP8 Chromodomain Interactions with Methylated Histone Tails (AID 488949); conditions: AlphaScreen MPP8 binding to H3K9me3 peptide; series mostly up to 114 µM; further: nearly all actives have a fitted effect of over 55% in size;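 on activity change, negative = inhibition: 50 nM MPP8 with 50 nM peptide preformed then compounds added for 30 min; AlphaScreen signal from MPP8 chromodomain bound to biotinylated H3K9me3 peptide; top concentration of the series differs between compounds; on the % scale 0 is the no-effect control and ±100 the full control effect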
# Method in brief: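 50 nM MPP8 + 50 nM b-H3K9me3 peptide, PBS pH 7.4/0.01% Tween-20, 30 min RT; + cpd 30 min RT; + AlphaScreen donor/Ni-chelate acceptor beads 10 ug/mL final, 30 min dark; luminescence read.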
# [10] = qHTS for differential inhibitors of proliferation of Plasmodium falciparum line 3D7 (AID 1876); conditions: P. falciparum 3D7 proliferation inhibition; series mostly up to 28.7 µM
# Potency means the concentration at half of the fitted maximal effect.
# M-phase phosphoprotein 8 (Homo sapiens), sequence (Q99549 whole entry, looked up): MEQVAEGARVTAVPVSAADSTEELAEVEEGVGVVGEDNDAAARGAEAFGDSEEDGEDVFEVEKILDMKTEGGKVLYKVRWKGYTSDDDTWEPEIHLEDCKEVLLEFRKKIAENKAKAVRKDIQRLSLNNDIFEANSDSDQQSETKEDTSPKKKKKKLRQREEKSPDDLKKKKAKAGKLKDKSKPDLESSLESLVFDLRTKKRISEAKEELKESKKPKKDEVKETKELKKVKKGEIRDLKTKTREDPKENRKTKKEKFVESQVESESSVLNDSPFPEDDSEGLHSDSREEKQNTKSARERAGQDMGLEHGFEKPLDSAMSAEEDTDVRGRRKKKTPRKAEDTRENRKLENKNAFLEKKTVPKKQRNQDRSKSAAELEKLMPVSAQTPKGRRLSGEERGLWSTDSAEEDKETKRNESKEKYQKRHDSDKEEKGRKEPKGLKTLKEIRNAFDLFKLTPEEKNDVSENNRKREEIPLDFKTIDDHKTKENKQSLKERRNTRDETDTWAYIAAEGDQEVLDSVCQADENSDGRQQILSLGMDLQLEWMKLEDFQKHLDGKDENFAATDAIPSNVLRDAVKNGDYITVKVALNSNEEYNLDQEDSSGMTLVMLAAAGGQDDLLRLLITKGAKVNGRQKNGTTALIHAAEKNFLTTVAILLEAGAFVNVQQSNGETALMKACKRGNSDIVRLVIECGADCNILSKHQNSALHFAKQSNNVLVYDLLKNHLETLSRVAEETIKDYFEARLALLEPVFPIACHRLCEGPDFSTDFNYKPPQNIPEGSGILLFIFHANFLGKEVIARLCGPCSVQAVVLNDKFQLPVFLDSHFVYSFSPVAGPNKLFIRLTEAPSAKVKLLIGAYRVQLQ
# Catechol O-methyltransferase (Homo sapiens), sequence (P21964 whole entry, looked up): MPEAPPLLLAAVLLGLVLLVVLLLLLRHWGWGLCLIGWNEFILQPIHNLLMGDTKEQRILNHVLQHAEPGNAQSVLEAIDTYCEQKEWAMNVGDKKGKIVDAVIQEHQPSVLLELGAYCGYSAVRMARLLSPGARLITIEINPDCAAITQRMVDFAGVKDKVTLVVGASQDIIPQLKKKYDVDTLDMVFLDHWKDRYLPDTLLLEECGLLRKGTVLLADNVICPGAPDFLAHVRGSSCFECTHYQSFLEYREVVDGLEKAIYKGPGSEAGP
# Phenylethanolamine N-methyltransferase (Homo sapiens), sequence (P11086 whole entry, looked up): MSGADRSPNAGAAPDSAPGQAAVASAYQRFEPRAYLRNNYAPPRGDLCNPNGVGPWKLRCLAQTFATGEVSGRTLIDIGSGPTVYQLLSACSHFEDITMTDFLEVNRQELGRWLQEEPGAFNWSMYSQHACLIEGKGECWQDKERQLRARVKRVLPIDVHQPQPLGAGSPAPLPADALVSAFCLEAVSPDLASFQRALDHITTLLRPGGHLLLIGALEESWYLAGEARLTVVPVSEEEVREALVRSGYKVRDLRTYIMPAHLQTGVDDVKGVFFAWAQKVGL
# Nicotinamide N-methyltransferase (Homo sapiens), sequence (P40261 whole entry, looked up): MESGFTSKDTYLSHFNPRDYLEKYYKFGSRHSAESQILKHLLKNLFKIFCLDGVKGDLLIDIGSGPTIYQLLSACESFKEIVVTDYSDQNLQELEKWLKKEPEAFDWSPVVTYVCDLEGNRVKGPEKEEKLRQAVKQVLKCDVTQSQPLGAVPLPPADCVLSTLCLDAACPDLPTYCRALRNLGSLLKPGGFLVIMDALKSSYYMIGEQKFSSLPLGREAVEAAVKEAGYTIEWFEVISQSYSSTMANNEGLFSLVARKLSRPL
smiles,measurement,setting,value
C=C[C@H]1CN2CC[C@H]1C[C@@H]2CNC(=O)Nc1ccc(Br)cc1,activity,[1],4.06%
same,"activity change, negative = inhibition",[2],-0.845%
same,activity,[3],-5.4%
same,activity,[4],4.01%
CC(=O)O[C@H]1[C@H]2[C@@H](OC(=O)Cc3ccccc3)[C@@H](C)C[C@]2(OC(C)=O)C(=O)/C(C)=C/[C@@H]2[C@H](CC[C@@]13CO3)C2(C)C,Potency,[5],inactive
CC(=O)c1cccc(NC(=O)NC[C@H]2C[C@@H]3CCN2C[C@@H]3c2cc(-c3ccc(F)cc3)nc(C)n2)c1,activity,[1],2.65%
same,"activity change, negative = inhibition",[2],5.17% [at 57.3 µM]
same,activity,[3],-9.36%
same,activity,[4],3.37%
CCCC(=O)O[C@H]1CN2CC[C@H](O)[C@@H]2[C@@H](O)[C@@H]1O,Potency,[5],inactive
Nc1cccc(C(OCCN2CCCCC2)c2cc3nccc(C(=O)O)c3s2)c1 (stereo unspecified),Potency,[5],inactive
C[C@@H](N)C(=O)N[C@@H](CO)C(=O)N[C@H](C(=O)N[C@H](C(=O)N[C@H](C(=O)N[C@@H](CC(N)=O)C(=O)N[C@@H](Cc1ccc(O)cc1)C(=O)N[C@H](C(N)=O)[C@@H](C)O)[C@@H](C)O)[C@@H](C)O)[C@@H](C)O,Potency,[5],inactive
Oc1cc2c(cc1O)[C@H]1c3ccccc3CNC1CC2 (stereo partly specified),Potency,[6],8.91 µM (active)
same,Potency,[7],10 µM (active)
same,Potency,[8],inactive
same,Potency,[9],25.1 µM (active)
C[C@H]1CCCC(=O)CCC/C=C/c2cc(O)cc(O)c2C(=O)O1,activity,[1],-93%
same,Potency,[2],17.1 µM (active)
same,activity,[3],-84.9%
same,activity,[4],-95%
C[C@]12C=CC(=O)C=C1CCC1C2=CC[C@]2(C)[C@@H](C(=O)CN3CCN(c4cc(N5CCCC5)nc(N5CCCC5)n4)CC3)CC[C@@H]12 (stereo partly specified),Potency,[10],0.794 µM (active)
same,Potency,[6],10 µM (active)
same,Potency,[7],0.794 µM (active)
CN(CCc1ccccn1)C[C@H]1CN2CC[C@H]1C[C@@H]2CNC(=O)Nc1ccsc1,activity,[1],-2.73%
same,"activity change, negative = inhibition",[2],6.86%
same,activity,[3],0.703%
same,activity,[4],-0.547%
C/C=C(/C)C(=O)O[C@H]1C(C)=C2C([C@@H]1OC(=O)CCCCCCC)[C@@](C)(OC(C)=O)C[C@@H](OC(=O)CCC)[C@@]1(O)[C@H]2OC(=O)[C@@]1(C)O (stereo partly specified),Potency,[10],4.47 µM (active)
same,Potency,[6],8.91 µM (active)
same,Potency,[7],3.55 µM (active)
same,Potency,[8],3.16 µM (active)
same,Potency,[9],inactive
O=c1ccc2ccc3occc3c2o1,Potency,[5],inactive
CC(=O)NC[C@H]1C[C@@H]2CCN1C[C@@H]2c1cc(-c2ccc3ccccc3c2)nn1C,activity,[1],4.95%
same,"activity change, negative = inhibition",[2],4.16%
same,activity,[3],1.11%
same,activity,[4],2.7%
O=C(Nc1ccccc1F)N[C@H]1N=C(c2ccccc2)c2ccccc2NC1=O,Potency,[5],inactive
[Hg+][c]1ccccc1,Potency,[5],2 µM (active)
Nc1ncnc2c1ccn2[C@@H]1O[C@H](CO)[C@@H](O)[C@H]1O,Potency,[5],1.12 µM (active)
COc1ccc(-c2cc3c(cn2)CN(C)CCN3)cn1,activity,[1],1.58%
same,"activity change, negative = inhibition",[2],-1.54% [at 114 µM]
same,activity,[3],-5.95%
same,activity,[4],-1.09%
CC[C@H]1CN2CCc3cc(OC)c(OC)cc3[C@@H]2C[C@@H]1C[C@H]1NCCc2cc(O)c(OC)cc21,Potency,[5],inactive
CC[C@H]1CN2CC[C@H]1C[C@@H]2CNCc1ccc(-c2ccccc2)cc1,activity,[1],3.75%
same,"activity change, negative = inhibition",[2],4.44%
same,activity,[3],4.25%
same,activity,[4],-4.01%
NC(=O)c1ccc(N2CC3CCC(C2)N3CC(F)(F)F)nn1,activity,[1],10.2%
same,"activity change, negative = inhibition",[2],9.09%
same,activity,[3],-22.1%
same,activity,[4],10.9%
C[C@]12CC[C@H](OS(=O)(=O)O)CC1=CCC1C2CC[C@]2(C)C(=O)CC[C@@H]12 (stereo partly specified),Potency,[10],inactive
same,Potency,[6],inactive
same,Potency,[7],inactive
same,Potency,[8],inactive
same,Potency,[9],inactive
C[C@]12CC[C@@H](O)CC1CCC1C2CC[C@]2(C)C(=O)CC[C@@H]12 (stereo partly specified),Potency,[10],inactive
same,Potency,[6],inactive
same,Potency,[7],10 µM (active)
same,Potency,[8],inactive
same,Potency,[9],inactive
O=C(Nc1ccccc1F)N[C@@H]1N=C(c2ccccc2)c2ccccc2NC1=O,Potency,[5],inactive
CC(C)=CCC[C@](C)(O)[C@H]1CC[C@@]2(C)[C@H]1[C@@H](O)CC1[C@@]3(C)CC[C@@H](O[C@@H]4O[C@H](CO)[C@@H](O)[C@H](O)[C@H]4O)C(C)(C)C3CC[C@]12C (stereo partly specified),Potency,[5],inactive
N.N.N.N.N.N.N.N.N.N.N.N.N.N.O.O.[Cl-].[Cl-].[Cl-].[Cl-].[Cl-].[Cl-].[Ru].[Ru].[Ru],Potency,[8],inactive
same,Potency,[9],10 µM (active)
[Cl][Pt].[NH2-].[NH2-].c1ccncc1,activity,[1],-4.9%
same,"activity change, negative = inhibition",[2],3.42% [at 57.3 µM]
same,activity,[3],-8.73%
same,activity,[4],0.0118%

# From PubChem BioAssay (NCATS)
